In PubChem BioAssay (Tox21):
Inconclusive results are not listed. Active and inactive are the calls of the source. Unless noted, the call rests on the fitted dose curve; in most records, active means well fitted curve in the direction sought with a large enough effect in the repeat runs; inconclusive means weak or mixed curves; inactive means no such curve, though single readings can be large; an effect the other way counts as inactive or inconclusive.

Assays:
[1] = qHTS assay to identify small molecule antagonists of the estrogen related receptor (ERR) signaling pathway from Tox21 library - cell viability counter screen (AID 1224834); further: nearly all actives have a fitted effect of over 30% in size
Summary of the method: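 ERR reporter cells were plated 6 h before compound addition, then exposed to test compounds in DMSO for 17.5 h at 37 C. Viability was read as CellTiter-Fluor fluorescence after a 30-minute incubation at 37 C.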

[2] = target: Luciferin 4-monooxygenase (Photinus pyralis) (UniProt P08659); assay: qHTS assay to identify small molecule inhibitors of firefly luciferase (AID 1224835); further: nearly all actives have a fitted effect of over 25% in size
Sequence of Luciferin 4-monooxygenase (Photinus pyralis) (P08659 whole entry, looked up): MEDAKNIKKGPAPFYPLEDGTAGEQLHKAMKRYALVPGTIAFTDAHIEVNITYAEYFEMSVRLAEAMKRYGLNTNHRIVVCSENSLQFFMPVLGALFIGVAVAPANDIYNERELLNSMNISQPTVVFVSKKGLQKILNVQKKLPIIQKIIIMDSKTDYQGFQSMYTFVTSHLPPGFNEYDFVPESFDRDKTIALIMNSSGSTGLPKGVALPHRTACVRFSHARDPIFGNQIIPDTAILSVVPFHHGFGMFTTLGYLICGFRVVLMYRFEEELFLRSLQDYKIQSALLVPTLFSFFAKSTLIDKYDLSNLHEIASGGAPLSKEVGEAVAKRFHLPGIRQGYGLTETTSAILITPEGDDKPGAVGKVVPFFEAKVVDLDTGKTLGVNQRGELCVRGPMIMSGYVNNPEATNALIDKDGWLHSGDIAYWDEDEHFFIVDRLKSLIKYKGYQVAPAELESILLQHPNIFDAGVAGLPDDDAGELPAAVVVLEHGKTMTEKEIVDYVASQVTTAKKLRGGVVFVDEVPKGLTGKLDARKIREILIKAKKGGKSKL
Summary of the method: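 Quantitative HTS format; KM concentrations of both substrates. Purified P. pyralis FLuc activity quantified from luminescence images.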

[3] = qHTS assay to identify small molecule agonists of the constitutive androstane receptor (CAR) signaling pathway - cell viability counter screen (AID 1224836); further: nearly all actives have a fitted effect of over 45% in size
Summary of the method: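 Counter screen multiplexed with the CAR reporter readout: HepG2 cells co-transfected with hCAR and the CYP2B6-2.2kb construct receive a 15-concentration compound series and 0.75 uM PK11195 (final), then CellTiter-Fluor fluorescence is read after 23 h.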

[4] = qHTS assay to identify small molecule antagonists of the constitutive androstane receptor (CAR) signaling pathway - cell viability counter screen (AID 1224837); further: nearly all actives have a fitted effect of over 45% in size
Summary of the method: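 HepG2 cells stably expressing hCAR and a CYP2B6-2.2kb reporter were plated and pre-incubated 4 hr at 37 C/5% CO2, then given compounds at 15 concentrations plus 50 nM CITCO (final). After 23 hr, viability was read by CellTiter-Fluor fluorescence.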

[5] = qHTS assay to identify small molecule antagonists of the estrogen related receptor signaling pathway with the pleiotropic PPARgamma coactivator (PGC) from Tox21 10K library - cell viability counter screen (AID 1224840; active means well fitted cell-killing curve with a large enough effect in the repeat runs, not every such curve was filed as active; further: nearly all actives have a fitted effect of over 40% in size)
Summary of the method: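 PGC/ERR cells were seeded at 2,000 cells/well and left 6 hours at 37 C/5% CO2 before pin-tool addition of compounds in DMSO. After 17.5 hours at 37 C, CellTiter-Fluor was added and fluorescence read 30 minutes later.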

[6] = qHTS assay to identify small molecule agonists of the hypoxia (HIF-1) signaling pathway - cell viability counter screen (AID 1224844; calls by dose curve; further: nearly all actives have a fitted effect of over 50% in size)
Summary of the method: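 HRE-bla ME-180 cells in medium with 0.5% dialyzed FBS were preincubated 5 hrs at 37C, exposed to compounds for 17 hrs, then viability was read as CellTiter-Glo luminescence after 30 min at room temperature, in the reporter wells.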

[7] = qHTS assay to identify small molecule agonists of H2AX (AID 1224845; active means well fitted activation curve with a large enough effect in the signal ratio in the repeat runs, not every such curve was filed as active; the % refers to the signal ratio)
Summary of the method: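 Wild-type CHO-K1 cells plated overnight, then exposed 3 hr at 37C to compounds at 15 concentrations (0.76% DMSO). Lysed, then HTRF anti-pH2AX(S139)-cryptate/anti-H2AX-d2 detection after 24 hr at room temperature; emissions 665 and 620 nm.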

[8] = qHTS assay to identify small molecule agonists of H2AX - cell viability counter screen (AID 1224847; calls by dose curve; further: top concentration of the series differs between compounds; nearly all actives have a fitted effect of over 30% in size)
Summary of the method: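 We seed wild-type CHO-K1 cells overnight, treat them for 3 hr at 37C with compounds in 15-concentration series, and quantify remaining viability by CellTiter-Glo luminescence.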

[9] = qHTS RealTime-Glo MT Cell Viability Assay in HepG2 cells - 24 hour (AID 1224867); further: nearly all actives have a fitted effect of over 50% in size
Summary of the method: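 Luminescence read-out: viable HepG2 cells reduce a prosubstrate to a NanoLuc substrate, giving a signal proportional to live cell number. Reads taken at 0, 8, 16, 24, 32 and 40 h of compound exposure at 37 C.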

[10] = qHTS RealTime-Glo MT Cell Viability Assay in HEK293 cells - 32 hour (AID 1224868); further: top concentration of the series differs between compounds; nearly all actives have a fitted effect of over 50% in size
Summary of the method: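 Nonlytic real-time viability readout: viable cells convert prosubstrate to NanoLuc substrate, giving luminescence proportional to live cell number. HEK293, 600 cells/well, compound added after 5 h, continuous culture at 37 C.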

[11] = A CellTox Green Cytotoxicity Assay to monitor cytotoxicity in HEK293 cells - 0 hour (AID 1224869); further: nearly all actives have a fitted effect of over 50% in size
Summary of the method: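 HEK293 cells premixed with CellTox Green dye were seeded at 600 cells/well and left 5 h at 37 C/5% CO2 before pin transfer of 23 nL compound in DMSO. Fluorescence from dye bound to dead-cell DNA was read during 40 h treatment.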

[12] = qHTS RealTime-Glo MT Cell Viability Assay in HepG2 cells - 40 hour (AID 1224870); further: nearly all actives have a fitted effect of over 50% in size
Summary of the method: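 HepG2 cells mixed with RealTime-Glo MT reagents (NanoLuc plus cell-permeant prosubstrate) were seeded at 600 cells/well, incubated 5 h at 37 C/5% CO2, then pinned with compounds in DMSO; nonlytic luminescence tracked viability during 40 h treatment.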

[13] = target: Nuclear receptor subfamily 1 group I member 3 (Homo sapiens) (UniProt Q14994); assay: qHTS assay to identify small molecule antagonists of the constitutive androstane receptor (CAR) signaling pathway (AID 1224838); further: nearly all actives have a fitted effect of over 40% in size
Sequence of Nuclear receptor subfamily 1 group I member 3 (Homo sapiens) (Q14994 whole entry, looked up): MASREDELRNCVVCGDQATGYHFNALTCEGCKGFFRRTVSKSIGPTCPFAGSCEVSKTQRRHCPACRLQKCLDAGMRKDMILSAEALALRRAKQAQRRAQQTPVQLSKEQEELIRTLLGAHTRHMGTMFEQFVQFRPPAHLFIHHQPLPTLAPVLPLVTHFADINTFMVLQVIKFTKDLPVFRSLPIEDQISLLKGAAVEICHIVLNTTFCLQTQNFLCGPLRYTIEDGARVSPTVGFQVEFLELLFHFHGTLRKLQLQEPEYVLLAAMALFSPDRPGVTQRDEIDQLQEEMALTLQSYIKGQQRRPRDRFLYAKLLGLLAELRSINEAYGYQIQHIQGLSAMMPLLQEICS
Summary of the method: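 HepG2 cells stably co-transfected with hCAR and a CYP2B6-2.2kb luciferase reporter were seeded 4 h before compound addition at 15 concentrations. Cells were stimulated with 50 nM CITCO (final) for 24 h at 37 C; luciferase luminescence was then read.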

[14] = target: Nuclear receptor subfamily 1 group I member 3 (Homo sapiens) (UniProt Q14994); assay: qHTS assay to identify small molecule agonists of the constitutive androstane receptor (CAR) signaling pathway (AID 1224839); further: nearly all actives have a fitted effect of over 15% in size
Summary of the method: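 A 15-concentration quantitative screen uses HepG2 cells co-transfected stably with human CAR and CYP2B6-2.2kb reporter. Treatment lasts 24 h with 0.75 uM PK11195 final present; ONE-Glo luminescence is the signal.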

[15] = qHTS assay to identify small molecule antagonists of the estrogen related receptor signaling pathway with the pleiotropic PPARgamma coactivator (PGC) from Tox21 10K library (AID 1224841; call rule not given here)
Summary of the method: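 PGC/ERR reporter cells were seeded at 2,000 cells/well and held 6 hours at 37 C/5% CO2 before pin-tool addition of compounds in DMSO. After 18 hours at 37 C, One-Glo was added and luminescence read after 30 minutes at room temperature.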

[16] = qHTS assay to identify small molecule agonists of the estrogen related receptor signaling pathway with the pleiotropic PPARgamma coactivator (PGC) from Tox21 10K library (AID 1224842); further: nearly all actives have a fitted effect of over 15% in size
Summary of the method: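 PGC/ERR reporter cells (NTP line) were seeded 2,000 per well, rested 6 h at 37 C/5% CO2, then pin-dosed with compounds in DMSO for 18 h at 37 C; luciferase read by One-Glo luminescence after 30 min at room temperature.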

[17] = target: Thyrotropin receptor (Homo sapiens) (UniProt P16473); assay: qHTS assay to identify small molecule agonists of the thyroid stimulating hormone receptor (TSHR) signaling pathway (AID 1224843; calls by dose curve; further: nearly all actives have a fitted effect of over 45% in size)
Sequence of Thyrotropin receptor (Homo sapiens) (P16473 whole entry, looked up): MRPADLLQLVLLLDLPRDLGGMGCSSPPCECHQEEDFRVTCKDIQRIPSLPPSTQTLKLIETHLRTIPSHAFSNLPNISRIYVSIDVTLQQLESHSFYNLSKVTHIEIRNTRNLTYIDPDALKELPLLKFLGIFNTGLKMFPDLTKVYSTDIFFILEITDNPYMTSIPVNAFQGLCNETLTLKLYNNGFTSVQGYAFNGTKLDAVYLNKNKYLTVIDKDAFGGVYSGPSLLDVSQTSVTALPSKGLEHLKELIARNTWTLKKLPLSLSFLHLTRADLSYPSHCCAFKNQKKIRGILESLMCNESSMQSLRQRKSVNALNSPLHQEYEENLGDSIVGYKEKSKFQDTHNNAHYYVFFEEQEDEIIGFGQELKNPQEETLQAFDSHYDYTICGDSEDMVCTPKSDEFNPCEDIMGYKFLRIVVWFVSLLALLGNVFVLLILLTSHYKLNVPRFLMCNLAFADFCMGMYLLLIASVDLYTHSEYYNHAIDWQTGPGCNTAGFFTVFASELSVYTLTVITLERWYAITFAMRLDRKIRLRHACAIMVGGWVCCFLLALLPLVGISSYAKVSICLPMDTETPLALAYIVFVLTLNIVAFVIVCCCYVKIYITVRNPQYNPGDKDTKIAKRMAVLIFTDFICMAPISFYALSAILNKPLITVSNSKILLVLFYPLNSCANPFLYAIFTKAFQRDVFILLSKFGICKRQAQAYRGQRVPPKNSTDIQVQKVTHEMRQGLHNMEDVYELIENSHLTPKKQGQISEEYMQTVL
Summary of the method: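 Cell line HEK293 with TSHR; density 800/well. Exposure 30 min RT. Readout HTRF cAMP (cAMP-d2/anti-cAMP-cryptate), 1 h RT before reading.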

[18] = qHTS assay to identify small molecule agonists of the hypoxia (HIF-1) signaling pathway (AID 1224846; active means well fitted activation curve with a large enough effect in the signal ratio in the repeat runs, not every such curve was filed as active; the % refers to the signal ratio)
Summary of the method: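 HRE-bla ME-180 cells (beta-lactamase reporter under hypoxia response element) were plated at 2,000 cells/well in medium with 0.5% dialyzed FBS, rested 5 hrs, then given compounds in DMSO for 17 hrs at 37C, 5% CO2. Reporter induction was read with CCF4-AM FRET substrate.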

[19] = qHTS assay to identify small molecule antagonists of the estrogen related receptor (ERR) signaling pathway from Tox21 library (AID 1224848); further: nearly all actives have a fitted effect of over 50% in size
Summary of the method: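 Screening used an ERR reporter line supplied by NTP, exposed for 18 h at 37 C to library compounds delivered in DMSO. Signal was luciferase luminescence developed with ONE-Glo at room temperature for 30 min.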

[20] = qHTS assay to identify small molecule agonists of the estrogen related receptor (ERR) signaling pathway from Tox21 library (AID 1224849; calls by dose curve; further: nearly all actives have a fitted effect of over 15% in size); conditions: ERR reporter cell line, ONE-Glo luciferase, 18 h; at 92.4 µM (top of the series) unless noted
Summary of the method: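 ERR reporter cell line (NTP) seeded, rested 6 h at 37 C/5% CO2, then pinned with Tox21 compounds in DMSO. After 18 h at 37 C, ONE-Glo luciferase luminescence was read following 30 min at room temperature.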
On the % scale 0 is the no-effect control and ±100 the full control effect.

CCN(CC)CCNC(=O)c1cc(S(C)(=O)=O)ccc1OC
inactive: Potency [1] | Potency [2] | Potency [3] | Potency [4] | Potency [5] | Potency [6] | outcome [7] | Potency [8] | Potency [9] | Potency [10] | Potency [11] | Potency [12]

CC/C=C\CCOC(C)=O
inactive: Potency [1] | Potency [2] | Potency [3] | Potency [13] | Potency [14] | Potency [5] | Potency [15] | outcome [16] | Potency [17] | Potency [6] | outcome [7] | outcome [18] | Potency [8] | Potency [19] | activity change, positive = activation [20] 8.11% | Potency [9] | Potency [10] | Potency [11] | Potency [12]

C[C@](N)(Cc1ccc(O)cc1)C(=O)O
inactive: viability change, negative = cytotoxic [1] 1.82% [at 8.39 µM] | activity change, negative = inhibition [2] 0.0392% [at 10.5 µM] | viability change, negative = cytotoxic [3] 11.1% [at 8.39 µM] | activity change, negative = cytotoxicity [4] 2.5% [at 8.39 µM] | activity, negative = inhibition [15] -1.66% [at 8.39 µM] | activation [16] -0.549% [at 8.39 µM] | activity change, negative = cytotoxicity [6] 3.27% [at 6.97 µM] | activation (H2AX phosphorylation) [7] -0.087% [at 14 µM] | activity change, negative = cytotoxicity [8] 2.42% [at 14 µM] | activity, negative = inhibition [19] 3.87% [at 8.39 µM] | activity change, positive = activation [20] 2.18% [at 8.39 µM] | activity change, negative = cytotoxicity [9] 0.0825% [at 6.97 µM] | activity change, negative = cytotoxic [10] 1.02% [at 6.97 µM] | cytotoxicity [11] 5.11% [at 6.97 µM] | activity change, negative = cytotoxic [12] 4.28% [at 6.97 µM]

CCCCCCCCS(=O)(=O)Cl
inactive: Potency [1] | Potency [2] | Potency [3] | Potency [4] | Potency [13] | Potency [5] | Potency [15] | outcome [16] | Potency [6] | outcome [7] | outcome [18] | Potency [8] | Potency [19] | Potency [9] | Potency [10] | Potency [11] | Potency [12]

COC(=O)c1ccc(C)cc1C1=NC(C)(C(C)C)C(=O)N1 (stereo unspecified)
inactive: Potency [1] | Potency [2] | Potency [3] | Potency [13] | Potency [14] | Potency [5] | Potency [15] | outcome [16] | Potency [6] | outcome [7] | outcome [18] | Potency [8] | Potency [19] | activity change, positive = activation [20] 4.81% | Potency [9] | Potency [10] | Potency [11] | Potency [12]

O=C(O)CN(CCOCCOCCN(CC(=O)O)CC(=O)O)CC(=O)O
inactive: viability change, negative = cytotoxic [1] 1.46% [at 0.349 µM] | activity change, negative = inhibition [2] 0.561% [at 0.435 µM] | viability change, negative = cytotoxic [3] -0.739% [at 0.349 µM] | activity change, negative = cytotoxicity [4] 4% [at 0.349 µM] | viability change, negative = cytotoxic [5] -9.4% [at 0.349 µM] | activity, negative = inhibition [15] 5.6% [at 0.349 µM] | activation [16] -0.694% [at 0.349 µM] | activation [17] -8.79% [at 0.349 µM] | activity change, negative = cytotoxicity [6] -1.26% [at 0.29 µM] | activation (H2AX phosphorylation) [7] -0.327% [at 0.582 µM] | activity change, negative = cytotoxicity [8] 3.97% [at 0.582 µM] | activity, negative = inhibition [19] 2.61% [at 0.349 µM] | activity change, positive = activation [20] 1.46% [at 0.349 µM] | activity change, negative = cytotoxicity [9] -0.276% [at 0.29 µM] | activity change, negative = cytotoxic [10] 6.99% [at 0.29 µM] | cytotoxicity [11] 0.267% [at 0.29 µM] | activity change, negative = cytotoxic [12] 0.968% [at 0.29 µM]

CC(=O)CC(C)(C)C1CCCCC1
inactive: Potency [1] | Potency [2] | Potency [3] | Potency [4] | Potency [13] | Potency [5] | Potency [15] | outcome [16] | Potency [6] | outcome [7] | outcome [18] | Potency [8] | Potency [19] | activity change, positive = activation [20] 0.591% | Potency [9] | Potency [10] | Potency [11] | Potency [12]
